Sfp PPTase inh: inhibitors of Bacillus subtilis Sfp phosphopantetheinyl transferase; Potency, µM, most hits filed as inhibitors; AID 1490; Biochemical Sfp PPTase activity, qHTS; 310,000 compounds, 3.5% hits;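 also: the enzyme is Sfp with the accession as filed and its product quenches rhodamine fluorescence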
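Sfp 15 nM + cpd, 15 min RT; start w/ rhodamine-CoA 5 uM, BHQ-2-YbbR 12.5 uM (final); 50 mM Hepes pH 7.6, 10 mM MgCl2, 0.01% NP-40, 0.01% BSA; read 525/598 nm at 0 and 30 min.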
PLK1 PBD block: blocks phosphopeptide binding to human PLK1 polo-box domain | P53350 | Plk1 PBD binding of FITC phosphopeptide, fluorescence polarization | Potency, µM, most hits filed as inhibitors | 360,000 compounds, 2.8% hits | AID 720504; also: series mostly up to about 57 µM; nearly all actives have a fitted effect of over 65% in size
HP1b chromo inh: blocks HP1-beta chromodomain binding to methylated histone tails; P83916; AlphaScreen HP1-beta / biotin-H3K9me3 peptide binding; Potency, µM (highest dose often 114 µM), actives largely listed as inhibitors; 390,000 compounds, 0.56% hits; also: nearly all actives have a fitted effect of over 70% in size
Target sequence (P83916 whole entry, looked up): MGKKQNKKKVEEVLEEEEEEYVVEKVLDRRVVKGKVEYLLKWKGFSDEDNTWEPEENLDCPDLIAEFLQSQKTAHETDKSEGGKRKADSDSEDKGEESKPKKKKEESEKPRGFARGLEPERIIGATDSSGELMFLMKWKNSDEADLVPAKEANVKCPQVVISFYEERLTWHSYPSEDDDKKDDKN
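Compound inhibition of the preformed complex between 50 nM HP1-beta and 50 nM biotinylated H3K9me3 peptide was read by AlphaScreen. Buffer was PBS pH 7.4 with 0.01% Tween-20. Incubations ran 30 min at room temperature, with 10 ug/mL donor/acceptor beads.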
JMJD2A Tudor: blocks the human JMJD2A Tudor domain; O75164; AlphaScreen JMJD2A-Tudor / H3K4me3 peptide binding; Potency, µM (series often up to 114 µM), hits mostly inhibitors; 390,000 compounds, 4.4% hits; AID 504339; also: nearly all actives have a fitted effect of over 50% in size
G9a block: inhibitors of human histone lysine methyltransferase G9a; Q96KQ7; G9a H3K9 monomethylation, AlphaScreen, 2 h; Potency, µM (doses to about 102 µM), hits mostly inhibitors; 350,000 compounds, 8.8% hits; AID 504332; also: nearly all actives have a fitted effect of over 75% in size
Target sequence (Q96KQ7 913-1193 limits assumed): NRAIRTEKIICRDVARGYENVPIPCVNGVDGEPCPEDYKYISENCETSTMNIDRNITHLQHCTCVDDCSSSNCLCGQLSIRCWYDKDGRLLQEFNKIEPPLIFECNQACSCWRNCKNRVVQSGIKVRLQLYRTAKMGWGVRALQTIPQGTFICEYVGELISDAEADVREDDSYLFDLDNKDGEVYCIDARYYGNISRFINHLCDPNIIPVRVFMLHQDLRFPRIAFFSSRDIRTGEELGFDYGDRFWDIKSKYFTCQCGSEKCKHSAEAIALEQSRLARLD
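Chemiluminescent proximity detection of H3K9 monomethylation, read after 10 min bead incubation in the dark. Reaction: 20 nM G9a, 500 nM biotin-H3K9 peptide, 20 uM SAM cofactor, 2 h, room temperature, following 15 min enzyme-compound preincubation.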
BAZ2B inh: BAZ2B (human) inhibition. Q9UIF8. 360,000 compounds, 4.4% hits. AlphaScreen BAZ2B-H3K14Ac peptide displacement. Potency, µM (top dose mostly 114 µM), hits mostly inhibitors; also: nearly all actives have a fitted effect of over 60% in size
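BAZ2B 50 nM plus b-H3(5-23)K14Ac 50 nM, PBS pH 7.4/0.01% Tween-20, 30 min RT; compound added (max 110 uM), 30 min RT; streptavidin donor/Ni-chelate acceptor beads 10 ug/mL final, 20 min dark; AlphaScreen read.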
Numbers stand for hits; i = inactive; ? = inconclusive; nt = not tested or not shown; [ ] = dose if it differs, or a comment. The list is not random: actives were taken first. Their share in the collection is about 12%. Calls follow the shape of the dose curve; as a rule, active = well fitted curve in the direction sought with a large enough effect; inconclusive = small, poorly fitted or top-dose-only effect, or another doubt; inactive = no such curve, though single readings can be large; an effect the other way counts as inactive or inconclusive.

SMILES	Sfp PPTase inh	PLK1 PBD block	HP1b chromo inh	JMJD2A Tudor	G9a block	BAZ2B inh
O=C(CSc1nnc(CNC(=O)c2ccccc2F)o1)NCc1ccccc1	i	i	i	i	i	i
COc1ccc(NS(=O)(=O)c2ccc3oc(SCc4ccc(F)cc4)nc3c2)cc1	i	?	i	i	79µM	i
COC(CNC(=O)c1ccc2c(c1)nc(C)n2-c1cccc(C)c1)OC	i	29.9µM	i	?	i	i
CC(C)N(CCn1cnc2c([nH]c3ccccc32)c1=O)C(C)C	i	i	i	i[11.4 µM]	nt	i
COc1ccc(CNC(=O)CCNS(=O)(=O)c2cc(Br)cnc2N)cc1	i	3.4µM	i	?	i	i
CN(C)/N=C/c1ccc(P(c2ccc(/C=N/N(C)C)o2)c2ccc(/C=N/N(C)C)o2)o1	i	i	?	17.8µM	35.5µM	22.4µM
CCOCc1nnc(NC(=O)c2cccc(OC)c2)s1	i	i	i	i	50µM	?
COc1ccc(CC(=O)Nc2sc3c(c2C(N)=O)CCCC3)cc1	i	i	i	i	i	i
CCc1ccc(Oc2nc3c(C)cccn3c(=O)c2/C=C(\C#N)c2nc3ccccc3s2)cc1	nt	nt	i	i	i	i
C#CCOCCOCCOCCNc1nc(N2CCOCC2)nc(N2CCN(C(=O)CCCCCCCCCCNC(=O)[C@@H]([C@H](C)CC)n3cc(CCCCCN)nn3)CC2)n1	nt	i	i	?	i[2.33 µM]	?
CSc1ccc(S(=O)(=O)NCC(=O)OCC(=O)N2CC(C)CC(C)C2)cc1[N+](=O)[O-] (stereo not given)	nt	i	i	i	50.1µM	i
Cc1ccc(NC(=S)Nc2ccc(S(=O)(=O)Nc3ncccn3)cc2)cc1Cl	i	nt	nt	nt	i	i
COc1ccc(Cl)cc1NC(=S)Nc1ccccc1C	i	10.6µM	i	14.1µM	nt	i
O=C(c1ccc([N+](=O)[O-])cc1)N1CCSC1c1ccc(Br)cc1 (stereo not given)	i	17µM	16µM	i[11.4 µM]	?	?
CCOC(=O)Cn1nc(-c2ccccc2)c2cnc3ccc(C)cc3c21	i	i	i	i	56.2µM	i
Cc1nc(-n2nc(C)c(CCC(C)C)c2C)sc1C(=O)Nc1cccc(Cl)c1C	nt	nt	i	i	14µM	?
Cc1ccc(NC(=O)CSc2nnc(COc3ccc(Cl)cc3)o2)cc1	nt	nt	i	i	i	i
COC(=O)N1C(c2ccccc2)=Cc2ccccc2C1CC(C)=O (stereo not given)	i	nt	nt	nt	nt	nt
O=C(Cn1nc(N2CCN(c3ccccc3)CC2)ccc1=O)NCc1cccc(Cl)c1	nt	nt	i	?	?	i
CCOc1ccc(NC(=S)NNC(=S)Nc2cccc(C(F)(F)F)c2)cc1	35µM	?	i	i	nt	?
Cc1cc(C)n2nc(SCC(=O)c3cc(C)n(-c4cc(C)on4)c3C)nc2n1	?	i	i	i	50.1µM	?
CC(C)Cn1c(-c2ccccc2F)n[nH]c1=S	?	i	i	4µM	1.4µM	i
Cc1ccc(NC(=O)C2C3C=CC(O3)C2C(=O)O)cc1C (stereo not given)	i	i	i	i	i[0.501 µM]	89µM
Nc1ncc(Br)cc1S(=O)(=O)NCCC(=O)NC1CCCCC1	i	27µM	i	?	i	i
COc1ccc(C(=O)/C=C/NCc2ccc(F)cc2)cc1OC	i	i	i	i	50µM	i
SMILES	Sfp PPTase inh	PLK1 PBD block	HP1b chromo inh	JMJD2A Tudor	G9a block	BAZ2B inh
c1ccc2c(C(c3nnnn3-c3ccc4c(c3)OCCO4)N3CCCCC3)ccnc2c1 (stereo not given)	nt	i	nt	nt	nt	nt
Cc1ccc(C(C(=O)NC2CCCCC2)N(C)Cc2ccccc2)cc1 (stereo not given)	nt	nt	i	i	i	i
CCOC(=O)CN1C2=NCCN2c2ccccc21	i	i	i	i	i	i
CCCN(CCO)CCCc1ccccc1	?	i	?	2.8µM	?	?
Cc1cccn2c(=O)c(/C=C(\C#N)S(=O)(=O)c3ccccc3)c(N3CCN(C)CC3)nc12	i	i	i	i	?	i
N/C(=N\OC(=O)COc1ccc2ccccc2c1)c1cccnc1	?	i	i	i	i	i
CS(=O)(=O)c1ccc(C(O)C(CO)NC(=O)C(Cl)Cl)cc1 (stereo not given)	i	nt	nt	nt	i[2.33 µM]	nt
COc1cccc(CN2C(=NC(=O)C3CC3)SC3CS(=O)(=O)CC32)c1 (stereo not given)	i	i	i	i	nt	i
OC1(c2ccccc2)CNCCc2ccccc21 (stereo not given)	i	i	i	i	i	i
CCCc1cc(C(=O)N(C)CC(=O)Nc2ccc(OCC)c(OCC)c2)sc1C	nt	i	i	i	?	i
CCOc1cc(CNc2ccc(OC)cc2)cc(Br)c1OCC(=O)NC(C)(C)C	i	i	?	22µM	?	18µM

Screens as filed in PubChem BioAssay.
